Bioassay records (PubChem BioAssay)
This excerpt belongs to a sample that is enriched for hits.
DT40 TDP1 CPT – DT40-hTDP1 cell growth loss with CPT; chicken DT40 Tdp1-/-;hTDP1 cells + 20 nM CPT, ATP luminescence, 48 h; hit rate 12% among 420,000; Potency, µM (highest dose often 46.2 µM), without a hit: top-dose activity change, negative = growth inhibition, usual class: inhibitors; also: potency is read from the fitted curve at half-maximal effect; nearly all actives have a fitted effect of over 55% in size
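Chicken DT40 Tdp1-/- cells complemented with human TDP1, 400 cells/well, exposed to compounds plus 20 nM camptothecin for at least 48 h at 37 C; viability read as ATP content by CellTiter-Glo luminescence.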
DT40 TDP1 no CPT – qHTS for Inhibitors of human tyrosyl-DNA phosphodiesterase 1 (TDP1): qHTS in cells in absence of CPT; DT40 Tdp1-/- hTDP1 cells, no CPT, ATP luminescence, 48 h; hit rate 15% among 420,000; Potency, µM (doses to about 46.2 µM), for the others: at the highest dose activity change, negative = growth inhibition, most hits filed as inhibitors; also: potency is read from the fitted curve at half-maximal effect; nearly all actives have a fitted effect of over 55% in size
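Camptothecin absent (DMSO only). Human TDP1-complemented DT40 knockout cells, 400 cells/well, 37 °C for minimum 48 hr; ATP measured via CellTiter-Glo, 30 min dark incubation, luminescence.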
HT1080 IDH1KD tx – kills HT-1080 cells with IDH1 knockdown. HT-1080 IDH1 knockdown viability, ATP luminescence, 48 h. Potency, µM (highest dose often 46.1 µM), inactives show top-dose activity, negative = toxicity, hits mostly cytotoxic. hit rate 2% among 360,000. AID 686971;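 also: potency is read from the fitted curve at half-maximal effect; 0% = DMSO wells and -100% = cell-free medium wells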
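Cytotoxicity counter-line: IDH1KD HT-1080, 48 h, CellTiter-Glo. Curves classed by r2, magnitude and activity.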
IL1B secr inh – inflammasome signaling inhibition, IL-1 beta readout; THP-1 LPS/ATP IL-1B secretion, AlphaLISA, 16 h; hits give low values; activity change, % at 57.5 µM; hit rate 4.7% among 360,000; in the data active = activity change below about -50%; inconclusive = mostly about -30% to -49%
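THP-1 cells pretreated 1 hr with compounds (up to 57.5 uM final), then stimulated with LPS (250 ng/mL final) plus ATP (1.25 mM final); secreted IL-1B measured by AlphaLISA after 16 hr, decreased signal indicating inhibition.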
HT1080NT lethal – kills 2HG-producing HT-1080-NT fibrosarcoma cells | HT-1080-NT fibrosarcoma viability, CellTiter-Glo ATP luminescence, 48 h | Potency, µM (titrated, usually from 46.1 µM), inactives show top-dose activity, negative = less viability, actives largely listed as cytotoxic | hit rate 1.6% among 360,000;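 also: NT is the 2HG producing partner of a matched IDH1 knockdown line; potency is read from the fitted curve at half-maximal effect; 0% = DMSO-treated cells and -100% = media-only wells without cells; nearly all actives have a fitted effect of over 55% in size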
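Viability of the 2HG-overproducing fibrosarcoma line after 48 hours of compound exposure at 37 degrees C was determined by luminescence with CellTiter-Glo, and concentration-effect curves were then fitted and categorized.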
12-LOX inh – ALOX12 (human) lipoxygenase inhibition; P18054; purified 12hLO, xylenol orange hydroperoxide absorbance; Potency, µM (highest dose often 108 µM), for the others: at the highest dose activity change, negative = inhibition, actives largely listed as inhibitors; hit rate 1.1% among 580,000; also: potency is read from the fitted curve at half-maximal effect
Target sequence (P18054 whole entry, looked up): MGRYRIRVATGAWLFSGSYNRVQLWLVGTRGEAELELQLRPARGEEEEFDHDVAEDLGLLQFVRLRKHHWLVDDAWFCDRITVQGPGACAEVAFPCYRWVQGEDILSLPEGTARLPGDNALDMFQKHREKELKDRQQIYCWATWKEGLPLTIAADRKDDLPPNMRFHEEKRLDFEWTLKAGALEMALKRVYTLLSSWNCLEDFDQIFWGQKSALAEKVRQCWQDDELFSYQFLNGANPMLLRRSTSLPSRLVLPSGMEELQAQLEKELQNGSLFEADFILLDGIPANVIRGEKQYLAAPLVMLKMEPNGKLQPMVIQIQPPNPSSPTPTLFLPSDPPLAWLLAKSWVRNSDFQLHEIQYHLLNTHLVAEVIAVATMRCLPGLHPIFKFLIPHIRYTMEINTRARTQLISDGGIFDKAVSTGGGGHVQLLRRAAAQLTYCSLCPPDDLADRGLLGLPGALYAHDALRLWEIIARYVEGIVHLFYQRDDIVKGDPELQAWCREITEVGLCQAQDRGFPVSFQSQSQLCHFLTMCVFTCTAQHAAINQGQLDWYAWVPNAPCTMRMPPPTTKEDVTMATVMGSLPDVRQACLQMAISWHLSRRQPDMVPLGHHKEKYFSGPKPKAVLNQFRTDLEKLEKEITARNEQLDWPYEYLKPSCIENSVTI
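Purified human 12hLO (150 nM final) in 25 mM Hepes, 0.01% Triton X-100, pH 7.0 was preincubated 15 min at room temperature with compound. Then 40 uM arachidonic acid was added, 30 min. Hydroperoxide was read by Fe-XO absorbance ratio 573/405 nm.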
* = called active by the depositor; [ ] = another dose, or the depositor's remark. Unless noted, calls follow the shape of the dose curve; as a rule, active = well fitted curve in the direction sought with a large enough effect; inconclusive = small, poorly fitted or top-dose-only effect, or another doubt; inactive = no such curve, though single readings can be large; an effect the other way counts as inactive or inconclusive. Unless noted, % is scaled to controls: 0 for no effect and ±100 for the full control effect.

What do the screens show for `O=C(N1CCC[C@@H]1c1noc2ccccc12)C(F)(F)F`?
12-LOX inh: -2%

What do the screens show for `O=C(NCC(c1ccco1)N1CCCCC1)c1cc2ccccc2oc1=O` (stereo not given)?
12-LOX inh: -1%

What do the screens show for `CC(=O)Nc1ccc(NS(=O)(=O)c2cc(-c3n[nH]c(=O)c4ccccc34)ccc2C)cc1`?
DT40 TDP1 CPT: 0%; DT40 TDP1 no CPT: -9%; HT1080 IDH1KD tx: -9%; IL1B secr inh: -9; HT1080NT lethal: -19%; 12-LOX inh: 4%

How did CCn1c(O)c(/C=C/C=C/C=Nc2ccccc2)sc1=S do in these assays?
DT40 TDP1 CPT: inconclusive; DT40 TDP1 no CPT: 26µM*; HT1080 IDH1KD tx: 3%; IL1B secr inh: -7; HT1080NT lethal: -5%; 12-LOX inh: inconclusive

What do the screens show for `CCOc1cccc(-c2cc(C(=O)NCCCN3CCOCC3)c3ccccc3n2)c1`?
12-LOX inh: -7%

What do the screens show for `S=C(Nc1ccccc1)N1CCN(c2ccccc2)CC1`?
DT40 TDP1 CPT: inconclusive; DT40 TDP1 no CPT: inconclusive; HT1080 IDH1KD tx: 11%; IL1B secr inh: -8; HT1080NT lethal: 5%; 12-LOX inh: 0%

What do the screens show for `CCN(CC)c1ccc(/C=N/NC(=S)NCc2ccccc2)cc1`?
DT40 TDP1 CPT: inconclusive; DT40 TDP1 no CPT: 16µM*; HT1080 IDH1KD tx: 3%; IL1B secr inh: 30; HT1080NT lethal: 7%; 12-LOX inh: inconclusive

Results for O=C(NCC(c1cccs1)c1c[nH]c2ccccc12)c1cccs1 (stereo not given) ?
12-LOX inh: 12%

Results for CC(C)c1ccccc1NC(=O)C(Cc1c[nH]c2ccccc12)NC(=O)OC(C)(C)C (stereo not given) ?
DT40 TDP1 CPT: 18µM*; DT40 TDP1 no CPT: inconclusive; 12-LOX inh: -21%

How did OCC1(Cc2cccc(C(F)(F)F)c2)CCN(Cc2cc(F)cc(F)c2)CC1 do in these assays?
DT40 TDP1 CPT: inconclusive; DT40 TDP1 no CPT: inconclusive; HT1080 IDH1KD tx: inconclusive; IL1B secr inh: -77*; HT1080NT lethal: 18µM*; 12-LOX inh: -20%

Results for CCOC(=O)C1(Cc2cccc(OC)c2)CCN(Cc2cccn2-c2nccs2)CC1 ?
DT40 TDP1 CPT: inconclusive; DT40 TDP1 no CPT: inconclusive; HT1080 IDH1KD tx: -17%; IL1B secr inh: -77*; HT1080NT lethal: -3%; 12-LOX inh: 7%

How did Cc1noc(/C=C/c2cccs2)c1S(=O)(=O)N1CCC(C(=O)NCCCN2CCCC(C)C2)CC1 (stereo not given) do in these assays?
DT40 TDP1 CPT: inconclusive; DT40 TDP1 no CPT: inconclusive; HT1080 IDH1KD tx: -25%; IL1B secr inh: -51*; HT1080NT lethal: -3%; 12-LOX inh: -12%

How did O=C(NCCN1CCC(n2c(=O)[nH]c3ccccc32)CC1)c1cccc(F)c1 do in these assays?
DT40 TDP1 CPT: -29%; DT40 TDP1 no CPT: -23%; HT1080 IDH1KD tx: -10%; IL1B secr inh: -74*; HT1080NT lethal: 13%; 12-LOX inh: 45µM*

Results for O=[N+]([O-])c1cccc(C2Nc3cccc4cccc(c34)N2)c1 ?
DT40 TDP1 CPT: inconclusive; DT40 TDP1 no CPT: 21µM*; HT1080 IDH1KD tx: 4%; IL1B secr inh: -8; HT1080NT lethal: 5%; 12-LOX inh: inconclusive

How did O=C1NC(=S)S/C1=C1\Sc2ccccc2N1CCCS(=O)(=O)O do in these assays?
DT40 TDP1 CPT: 0%; DT40 TDP1 no CPT: -12%; HT1080 IDH1KD tx: 29%; IL1B secr inh: 0; HT1080NT lethal: 17%; 12-LOX inh: -28%

Results for CN1CC[C@]23c4ccccc4N[C@H]1[C@]21CCN(C)[C@H]3Nc2ccccc21 ?
DT40 TDP1 CPT: 0%; DT40 TDP1 no CPT: 7%; HT1080 IDH1KD tx: -2%; IL1B secr inh: -21; HT1080NT lethal: 16%; 12-LOX inh: -13%

How did Cc1cc(C)c2c(c1)-c1c(ssc1=S)C(C)(C)N2C(=O)CSc1nncn1C do in these assays?
DT40 TDP1 CPT: 26µM*; DT40 TDP1 no CPT: 23µM*; HT1080 IDH1KD tx: 18µM*; IL1B secr inh: -11; HT1080NT lethal: inconclusive; 12-LOX inh: inconclusive

Results for Cn1c(SCC(=O)NCc2ccccc2)ncc(C(=O)Nc2ccccc2)c1=O ?
DT40 TDP1 CPT: 12µM*; DT40 TDP1 no CPT: inconclusive; HT1080 IDH1KD tx: -3%; IL1B secr inh: 19; HT1080NT lethal: -5%; 12-LOX inh: 3%

What do the screens show for `Fc1ccccc1/C=N/N1CCN(Cc2ccccc2Cl)CC1`?
DT40 TDP1 CPT: inconclusive; DT40 TDP1 no CPT: inconclusive; HT1080 IDH1KD tx: 22%; IL1B secr inh: -19; HT1080NT lethal: 25%; 12-LOX inh: 13µM*

What do the screens show for `CCC(C)OC(=O)Cn1nnc2sc3c(c2c1=O)CCCC3` (stereo not given)?
12-LOX inh: 12%

What do the screens show for `CCOC(=O)CN(C)Cc1cn(C)nc1-c1ccc(Oc2ccccc2)cc1`?
DT40 TDP1 CPT: inconclusive; DT40 TDP1 no CPT: 13µM*; HT1080 IDH1KD tx: 8%; IL1B secr inh: 25; HT1080NT lethal: 0%; 12-LOX inh: 8%

What do the screens show for `COc1cccc(/C=C/C(=O)NCC(F)(F)F)c1`?
12-LOX inh: -3%

Results for Cc1ccc(NC(=O)CSCc2ccco2)cc1 ?
DT40 TDP1 CPT: -17%; DT40 TDP1 no CPT: -6%; HT1080 IDH1KD tx: 12%; IL1B secr inh: -24; HT1080NT lethal: 6%; 12-LOX inh: 0%

How did OC(c1ccccn1)c1c[nH]c2ccccc12 (stereo not given) do in these assays?
DT40 TDP1 CPT: -10%; DT40 TDP1 no CPT: -21%; HT1080 IDH1KD tx: -1%; IL1B secr inh: -1; HT1080NT lethal: 0%; 12-LOX inh: inconclusive

How did Cc1[nH]c2ccccc2c1C(=O)C(N)=O do in these assays?
12-LOX inh: 17%

Results for COc1cccc(C(=O)NCC2(COc3cnccn3)C[C@@H](O)[C@@H](O)C2)c1 (stereo not given in full) ?
12-LOX inh: 124%[176 µM]

What do the screens show for `CC(=O)Nc1scc(-c2ccccc2)[n+]1-c1ccc(C)cc1`?
DT40 TDP1 CPT: 15µM*; DT40 TDP1 no CPT: 13µM*; HT1080 IDH1KD tx: -9%; IL1B secr inh: -20; HT1080NT lethal: 1%; 12-LOX inh: -22%

Results for COc1ccc(CC(=O)NCc2cccc(CNC(=O)Cc3ccc(OC)c(OC)c3)c2)cc1OC ?
DT40 TDP1 CPT: -7%; DT40 TDP1 no CPT: -2%; HT1080 IDH1KD tx: 4%; IL1B secr inh: 7; HT1080NT lethal: -2%; 12-LOX inh: 26%
